Measured values from paper PMC7862700, “An all-to-all approach to the identification of sequence-specific readers for epigenetic DNA modifications on cytosine”.

What was measured:
Test in all cases: DAPPL (digital affinity profiling via proximity ligation, sequencing); 10 mM Tris-HCl pH 7.5, 50 mM NaCl, 1 mM DTT, 4% glycerol, room temperature, 30 min; GST-TFs on glutathione beads, 16-mer random dsDNA library, 0.1% formaldehyde crosslink after washing; high values mean tight binding
Details in all cases: protein: recombinant; tags: N-terminal GST; dsDNA, one strand shown
ETV1 = ETV1 (Homo sapiens, UniProt P50549 1-477)
Summary of the method: (§1)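 Beads coated with glutathione captured GST-fused human transcription factors that had been expressed in yeast, and the factors were then given DNA barcodes and pooled with a tag-only sample. The pools were incubated with 200 nmole of a random double-stranded 16-mer DNA library in Tris/NaCl/DTT/glycerol buffer for 30 min at room temperature, washed, crosslinked with 0.1% formaldehyde and proximity-ligated with BsaI/T4 ligase at 37 °C for 1 h. PCR amplification and Illumina NextSeq500 sequencing came last. Binding signal is each hexamer's read frequency for a factor divided by its frequency for the tag-only sample.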

ERF = target: T1, ERF (Homo sapiens, UniProt P50548 1-548)
T1 sequence: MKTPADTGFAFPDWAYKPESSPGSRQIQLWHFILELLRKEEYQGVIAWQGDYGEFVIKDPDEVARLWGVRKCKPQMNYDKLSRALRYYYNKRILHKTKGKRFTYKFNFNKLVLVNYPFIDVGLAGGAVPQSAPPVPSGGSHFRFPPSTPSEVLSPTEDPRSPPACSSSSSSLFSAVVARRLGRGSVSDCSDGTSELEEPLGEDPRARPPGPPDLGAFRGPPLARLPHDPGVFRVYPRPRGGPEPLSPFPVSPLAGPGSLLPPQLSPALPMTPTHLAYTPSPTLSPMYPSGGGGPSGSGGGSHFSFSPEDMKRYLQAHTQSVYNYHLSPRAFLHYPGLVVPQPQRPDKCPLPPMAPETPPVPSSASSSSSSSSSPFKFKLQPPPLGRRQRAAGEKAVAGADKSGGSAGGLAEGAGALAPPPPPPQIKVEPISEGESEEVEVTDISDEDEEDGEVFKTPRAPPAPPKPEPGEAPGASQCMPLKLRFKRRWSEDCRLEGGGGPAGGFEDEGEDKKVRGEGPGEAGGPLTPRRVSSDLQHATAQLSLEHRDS
Summary of the method: as §1

ETV3L = target: T2, ETV3L (Homo sapiens, UniProt Q6ZN32 1-361)
T2 sequence: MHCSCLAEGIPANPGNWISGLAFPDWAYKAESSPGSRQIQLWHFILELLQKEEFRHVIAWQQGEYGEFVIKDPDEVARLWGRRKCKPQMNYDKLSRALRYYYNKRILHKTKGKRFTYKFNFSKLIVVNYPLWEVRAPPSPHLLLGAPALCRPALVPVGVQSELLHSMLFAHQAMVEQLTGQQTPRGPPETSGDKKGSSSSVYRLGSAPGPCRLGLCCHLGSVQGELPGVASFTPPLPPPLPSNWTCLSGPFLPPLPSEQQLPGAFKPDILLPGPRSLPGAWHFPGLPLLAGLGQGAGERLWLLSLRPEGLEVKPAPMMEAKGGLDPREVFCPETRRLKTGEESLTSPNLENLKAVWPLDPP
Summary of the method: as §1

ETS2 = target: T3, ETS2 (Homo sapiens, UniProt P15036 1-469)
T3 sequence: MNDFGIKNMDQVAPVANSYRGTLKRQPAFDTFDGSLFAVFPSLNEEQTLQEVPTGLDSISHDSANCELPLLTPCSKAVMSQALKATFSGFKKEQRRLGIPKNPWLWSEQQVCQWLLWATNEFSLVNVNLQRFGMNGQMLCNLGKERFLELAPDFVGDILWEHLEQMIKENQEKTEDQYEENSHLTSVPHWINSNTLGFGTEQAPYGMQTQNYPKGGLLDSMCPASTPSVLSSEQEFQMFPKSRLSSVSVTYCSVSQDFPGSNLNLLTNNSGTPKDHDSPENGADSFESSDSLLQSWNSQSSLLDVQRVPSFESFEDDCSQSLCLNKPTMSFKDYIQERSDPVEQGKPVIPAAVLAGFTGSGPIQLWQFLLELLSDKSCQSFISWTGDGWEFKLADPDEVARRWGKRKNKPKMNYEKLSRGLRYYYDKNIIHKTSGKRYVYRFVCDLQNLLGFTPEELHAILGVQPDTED
Summary of the method: as §1

SPDEF = target: T4, SPDEF (Homo sapiens, UniProt O95238 1-335)
T4 sequence: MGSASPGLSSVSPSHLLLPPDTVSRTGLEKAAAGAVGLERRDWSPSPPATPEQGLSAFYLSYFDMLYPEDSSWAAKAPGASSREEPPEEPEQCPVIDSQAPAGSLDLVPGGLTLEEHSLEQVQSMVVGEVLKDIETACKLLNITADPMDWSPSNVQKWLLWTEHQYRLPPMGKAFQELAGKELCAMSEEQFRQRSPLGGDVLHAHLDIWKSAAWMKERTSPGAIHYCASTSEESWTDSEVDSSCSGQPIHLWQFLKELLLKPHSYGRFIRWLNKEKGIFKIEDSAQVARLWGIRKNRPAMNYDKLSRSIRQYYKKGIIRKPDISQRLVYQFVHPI
Summary of the method: as §1

ETV7 = target: T5, ETV7 (Homo sapiens, UniProt Q9Y603 1-341)
T5 sequence: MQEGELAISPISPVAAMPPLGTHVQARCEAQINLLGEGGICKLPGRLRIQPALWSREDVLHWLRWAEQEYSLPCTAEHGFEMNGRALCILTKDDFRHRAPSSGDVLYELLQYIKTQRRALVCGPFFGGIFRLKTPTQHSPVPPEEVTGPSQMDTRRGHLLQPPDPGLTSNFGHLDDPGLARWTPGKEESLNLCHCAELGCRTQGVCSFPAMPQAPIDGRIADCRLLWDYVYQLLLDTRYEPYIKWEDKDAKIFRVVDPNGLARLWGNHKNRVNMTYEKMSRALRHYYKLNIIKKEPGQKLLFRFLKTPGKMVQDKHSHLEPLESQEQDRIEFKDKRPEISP
Summary of the method: as §1

ELF5 = target: T6, ELF5 (Homo sapiens, UniProt Q9UKW6-2 1-255)
T6 sequence: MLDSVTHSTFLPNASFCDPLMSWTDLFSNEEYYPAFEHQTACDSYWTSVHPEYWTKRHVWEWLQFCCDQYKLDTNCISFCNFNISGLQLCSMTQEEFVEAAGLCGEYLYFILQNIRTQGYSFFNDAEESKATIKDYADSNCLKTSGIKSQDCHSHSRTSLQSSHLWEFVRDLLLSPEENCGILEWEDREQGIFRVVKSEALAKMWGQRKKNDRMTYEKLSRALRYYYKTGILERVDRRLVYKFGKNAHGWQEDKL
Summary of the method: as §1

ETV3 = target: T7, ETV3 (Homo sapiens, UniProt P41162-2 1-143)
T7 sequence: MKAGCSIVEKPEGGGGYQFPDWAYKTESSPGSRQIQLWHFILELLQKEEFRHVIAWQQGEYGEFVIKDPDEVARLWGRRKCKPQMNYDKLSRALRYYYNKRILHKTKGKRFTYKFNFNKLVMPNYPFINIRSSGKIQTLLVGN
Summary of the method: as §1

ETV6 = ETV6 (Homo sapiens, UniProt P41212 1-452)
Summary of the method: as §1

Sequence of ETV1 (P50549 whole entry, the tested form may be a part): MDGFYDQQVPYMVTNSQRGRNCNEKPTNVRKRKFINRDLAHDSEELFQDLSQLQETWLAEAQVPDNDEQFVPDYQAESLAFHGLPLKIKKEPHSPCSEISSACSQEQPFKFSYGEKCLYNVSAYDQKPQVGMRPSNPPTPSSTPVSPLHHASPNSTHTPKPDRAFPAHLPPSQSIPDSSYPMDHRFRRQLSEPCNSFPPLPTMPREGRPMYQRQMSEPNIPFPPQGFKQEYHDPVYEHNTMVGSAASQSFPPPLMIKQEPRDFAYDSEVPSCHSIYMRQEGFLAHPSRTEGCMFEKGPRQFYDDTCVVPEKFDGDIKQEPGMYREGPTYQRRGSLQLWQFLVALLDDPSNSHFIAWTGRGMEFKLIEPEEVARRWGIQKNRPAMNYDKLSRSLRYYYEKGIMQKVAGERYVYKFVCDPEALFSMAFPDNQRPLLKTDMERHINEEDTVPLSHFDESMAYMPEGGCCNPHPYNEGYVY
Sequence of ETV6 (P41212 whole entry): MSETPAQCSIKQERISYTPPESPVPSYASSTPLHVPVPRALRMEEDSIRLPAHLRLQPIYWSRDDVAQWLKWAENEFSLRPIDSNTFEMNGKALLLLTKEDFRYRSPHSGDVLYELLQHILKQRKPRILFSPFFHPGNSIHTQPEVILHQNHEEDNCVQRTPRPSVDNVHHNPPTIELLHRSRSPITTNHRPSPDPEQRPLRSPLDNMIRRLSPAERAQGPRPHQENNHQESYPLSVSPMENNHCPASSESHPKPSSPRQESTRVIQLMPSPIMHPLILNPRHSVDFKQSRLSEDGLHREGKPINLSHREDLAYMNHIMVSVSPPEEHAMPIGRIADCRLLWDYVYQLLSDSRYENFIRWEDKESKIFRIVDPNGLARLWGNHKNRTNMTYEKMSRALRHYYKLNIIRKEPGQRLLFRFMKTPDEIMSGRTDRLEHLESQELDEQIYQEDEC

## TCTTGG
ETV1
  binding signal: 1.23 fold enrichment (6-mer frequency, TF over GST control)
ERF
  binding signal: 1.4 fold enrichment (6-mer frequency, TF over GST control)
ETV3L
  binding signal: 1.43 fold enrichment (6-mer frequency, TF over GST control)
ETS2
  binding signal: 1.27 fold enrichment (6-mer frequency, TF over GST control)
SPDEF
  binding signal: 1.27 fold enrichment (6-mer frequency, TF over GST control)
ETV7
  binding signal: 1.38 fold enrichment (6-mer frequency, TF over GST control)
ELF5
  binding signal: 1.31 fold enrichment (6-mer frequency, TF over GST control)
ETV3
  binding signal: 1.29 fold enrichment (6-mer frequency, TF over GST control)
ETV6
  binding signal: 1.19 fold enrichment (6-mer frequency, TF over GST control)
